CYP2C19 act = human CYP2C19 activators, primary screen, biochemical, luminescence | Cytochrome P450 2C19 (Homo sapiens), P33261 | 96,000 tested, under 10 active | activation factor at 5 µM | recombinant CYP2C19, luciferin-H EGE luminescence; hits give high values; 0 = fully inhibited enzyme, 1 = untreated enzyme;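 active = activation factor of at least 2 at 5 µM in the primary screen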;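 also: 0 = wells with 2.5 mM tranylcypromine and 1 = vehicle-only wells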
Target sequence (P33261 whole entry, looked up): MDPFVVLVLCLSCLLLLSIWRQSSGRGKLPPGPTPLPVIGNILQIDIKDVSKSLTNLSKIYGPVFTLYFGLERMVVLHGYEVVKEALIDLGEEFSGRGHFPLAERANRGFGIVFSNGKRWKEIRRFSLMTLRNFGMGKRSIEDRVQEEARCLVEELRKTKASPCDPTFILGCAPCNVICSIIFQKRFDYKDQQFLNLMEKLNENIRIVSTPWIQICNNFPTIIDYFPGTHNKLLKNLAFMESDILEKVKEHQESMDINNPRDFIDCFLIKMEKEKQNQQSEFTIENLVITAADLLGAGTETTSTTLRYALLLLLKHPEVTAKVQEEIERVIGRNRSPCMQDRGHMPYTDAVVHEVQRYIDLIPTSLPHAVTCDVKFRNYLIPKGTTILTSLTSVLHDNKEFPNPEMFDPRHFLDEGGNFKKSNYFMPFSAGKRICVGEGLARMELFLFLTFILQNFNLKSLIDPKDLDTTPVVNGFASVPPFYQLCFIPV
CYP2C19 inhib = blockers of cytochrome P450 2C19 activity – biochemical, luminescence, ADME assay, primary screen; inhibition, % at 5 µM; hit rate 21% among 96,000; CYP2C19 Supersomes, luciferin-H EGE luminescence, 30 min; P33261; AID 778, 2007;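 active = CYP2C19 inhibition above a set limit at 5 µM in the primary screen, cut at about 50% in these data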;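 also: plate controls were negative control wells for no effect and 2.5 mM tranylcypromine positive control for full effect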
Cav3 T inh = Cav3.2 calcium influx blockers – cell-based, Fluo-4 calcium fluorescence, FDSS, MLSMR library, primary screen | Voltage-dependent T-type calcium channel subunit alpha-1H (Homo sapiens), O95180 | Cav3.2-expressing cells; hits give low values | B-score at 10 µM | hit rate 4% among 100,000 | AID 449739, 2010;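 active = single-dose well whose peak fluorescence ratio is a statistical outlier from its plate by either plate-standardised score or position-corrected B-score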
CYP2C9 inh = blockers of cytochrome P450 2C9 activity – biochemical, luminescence, ADME assay, primary screen; CYP2C9 Supersomes, luciferin-H conversion; hit rate 20% among 96,000; inhibition, % at 5 µM; AID 777, 2007;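 active = blocking of liver enzyme CYP2C9 beyond about 50% at 5 µM, limit read from the data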
CYP2C9 act = human CYP2C9 activators, primary screen, biochemical, luminescence; Cytochrome P450 2C9 (Homo sapiens), P11712; recombinant CYP2C9, luciferin-H conversion; hits give high values; factor 1 = untreated enzyme, 0 = blocked; activation factor at 5 µM; hit rate 1.4% among 96,000; AID 1024, 2008;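 active = activation factor of 2 or more for CYP2C9 at a 5 µM dose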;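 also: 0 = sulfaphenazole-blocked wells and 1 = vehicle-only wells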
Starred values were filed as active, the others as inactive; / = no result given; ! = a repeat was not active. Hits are enriched below; roughly 27% of the tested compounds scored in any of these assays.

SMILES	CYP2C19 act	CYP2C19 inhib	Cav3 T inh	CYP2C9 inh	CYP2C9 act
O=c1ccn(-c2cccc(C(F)(F)F)c2)nc1-c1ccn(-c2ccccc2)n1	0.6	36	-5.7*	80*	0.2
CCOC(=O)C[C@H]1c2ccc(C(F)(F)F)cc2S(=O)(=O)N1C(C)(C)C	/	/	-0.41	/	/
Cc1ccccc1-n1c(-c2ccncc2)n[nH]c1=S	0.5	54*	0.28	29	0.7
COc1ccccc1NC(=O)COc1ccc(Br)cc1CO	0.4	55*	0.0059	31	0.7
C=CCNC(=S)NNC(=O)c1ccc(OC(C)C)cc1	0.9	14	0.61	4	1
CC1CC(C)CN(c2ncc3c(n2)CC(c2ccccc2Cl)CC3=O)C1 (stereo unspecified)	0.9	6	-1.4	10	0.9
CCOC(=O)/C(=N/Nc1ccc(C)cc1)S(=O)(=O)c1ccc(Cl)cc1	0.3	69*	0.076	90*	0.1
Cc1cnc(NC(=O)CSc2ncc(-c3ccccc3)n2Cc2ccco2)s1	0.7	32	-1	73*	0.3
O=c1c2cccc3c(N4CCOCC4)ccc(c32)c2nc3ccccc3n12	0.9	15	/	18	0.8
CC(C)(C)C(=O)Nc1ccccc1N1CCN(C(=O)c2ccc(Cl)cc2)CC1	0.2	76*	-0.38	75*	0.3
COc1ccc(Cn2nnc(C(=O)Nc3ccc(F)cc3)c2N)cc1	0.9	7	0.26	14	0.9
CCCCOCCCNC(=O)CN1C(=O)c2ccccc2C1=O	1.1	-6	0.87	-9	1.1
CCN1CCN(C(c2cc(OC)c(OC)c(OC)c2)c2nnnn2C(C)C)CC1 (stereo unspecified)	0.9	7	0.35	-6	1.1
COc1ccc(NC(=O)C2CCN(S(=O)(=O)c3c(C)noc3C)CC2)cc1Cl	0.2	78*	0.1	68*	0.3
O=S(=O)(NCc1ccccc1)c1ccc(F)cc1Br	/	/	-0.21	/	/
O=C(CCS(=O)(=O)c1ccc(Br)s1)NC1CCCCCC1	1.1	-10	0.17	2	1
COc1ccc(-c2c/c(=N\c3nc(-c4ccccc4)c(C)s3)c3ccccc3o2)cc1O	0.7	28	-0.033	93*	0.1
Cc1ccc(/C=N/NC(=O)c2cc(C)oc2C)o1	0.8	22	-1.6	-3	1
O=C(c1ccc(=O)n(Cc2ccccc2)n1)N1CCN(C/C=C/c2ccccc2)CC1	0.3	69*	0.35	92*	0.1
CN1CCc2c(sc3c2C(=O)NC(c2cccc(OC(=O)c4cccs4)c2)N3)C1 (stereo unspecified)	1.1	-14	/	14	0.9
CCOC(=O)/C=C1\SCC(=O)N1CC(=O)NC(C)C	0.8	25	0.3	-6	1.1
COc1ccc(CNC(=O)c2csc(Cc3ccc(OC)cc3)n2)cc1	0.5	49	-7.9*	67*	0.3
CC(=O)CC(c1ccc([N+](=O)[O-])cc1)c1c(O)c2ccccc2oc1=O (stereo unspecified)	0.8	15	-0.24	76*	0.2
COc1ccc(Cn2c(=O)c3c(nc(NCCO)n3C)n(C)c2=O)cc1	1	1	-0.058	-35	1.3
CN1CCN(c2ccc(Cl)cc2NC(=O)c2ccc(S(=O)(=O)N(C)C)cc2)CC1	0.9	6	-1.1	12	0.9
SMILES	CYP2C19 act	CYP2C19 inhib	Cav3 T inh	CYP2C9 inh	CYP2C9 act
C=CCn1c(=O)c(C(=O)Nc2ccccc2OC)c(O)c2ccccc21	1	-2	/	6	0.9
C=CCc1cccc(/C=N/n2cnnc2)c1O	0.3	66*	-0.63	30	0.7
Cc1onc(-c2ccccc2Cl)c1C(=O)OCC(=O)Nc1ccc2c(c1)OCO2	0	99*	-6.3*	88*	0.1
CC(=O)C1=C(C)NC(SCC(=O)c2ccccc2)=C(C#N)C1c1ccco1 (stereo unspecified)	0	99*	0.86	93*	0.1
Cc1ccc(C)c(Cn2c(=O)n(CCC(=O)NCc3ccco3)c(=O)c3sccc32)c1	1.1	-5	0.043	9	0.9
CCC(CC)NC(=O)c1cc2c(C)nn(Cc3ccccc3Cl)c2s1	0.6	39	0.063	71*	0.3
C=CCNC(=O)C(C#N)c1nc2ccccc2nc1N1CCN(Cc2ccccc2)CC1 (stereo unspecified)	1	4	0.16	9	0.9
CC(=O)c1cc2c(cc1NC(=O)CN1CCCCC1C)OCO2 (stereo unspecified)	0.6	42	-1.1	7	0.9
Cc1cc(Cl)ccc1OCCCC(=O)N1CCCCC1	0	97*	-2.4	-26	1.3
O=C(c1cccnc1)N1C2CCC1CC(O)(c1ccc(F)cc1)C2 (stereo unspecified)	0.5	52*	-0.062	12	0.9
CCc1cccc2c(SCC(=O)NCC3CCCO3)nc(-c3ccc(F)cc3)nc12 (stereo unspecified)	1	2	0.22	41	0.6
C=CCC(CC=C)(NC(=O)c1ccccc1C)c1ccccc1	0.5	51*	-1.2	23	0.8
CCOC(=O)c1c(C)n(C)c2ccc(OCC(O)Cn3nc(C)cc3C)cc12 (stereo unspecified)	0.2	78*	-1.7	74*	0.3
C=CCCC(=O)Nc1nc(C)c(-c2csc(Nc3cc(OC)ccc3OC)n2)s1	0.9	9	-0.028	52*	0.5
Cc1ccc(NC(=O)C2CCCN(S(=O)(=O)c3c(C)noc3C)C2)cc1F (stereo unspecified)	0.7	28	-0.046	18	0.8
CC1Cc2ccccc2N1C(=O)CCn1c(=O)sc2ccccc21 (stereo unspecified)	/	/	-2.8	/	/
Cc1nc(CS(=O)(=O)c2ccc(Cl)cc2)cc(Sc2ccc(Cl)cc2)n1	0.9	12	-5.3*	88*	0.1
CCN1C(=O)C(O)(CC(=O)c2cc(C)ccc2C)c2ccccc21 (stereo unspecified)	0.6	44	-1.2	-2	1
CC(C)CC(NC(N)=O)C(=O)OCC(=O)NC(=O)NC1CCCC1 (stereo unspecified)	0.4	57*	-0.44	15	0.9
S=C(NCc1ccccc1)NCc1ccccc1	0.1	90*	-1.1	-12	1.1
COc1ccc(CNc2nc3c(c(=O)n(Cc4ccc(Br)cc4)c(=O)n3C)n2C)cc1	0.5	48	-2.1	63*	0.4
CC(C)OP(=O)(OC(C)C)C(NC(=O)c1cccc([N+](=O)[O-])c1)C(N)=O (stereo unspecified)	0.9	6	0.0035	18	0.8
CCCc1c(O)nc(SCCN(CC)CC)n(C(=O)c2ccccc2)c1=O	0.9	8	1.6	19	0.8
CC(=O)Nc1ccc(C(=S)NCc2ccco2)cc1	0.7	33	/	13	0.9
O=C(NCc1cccnc1)c1ccc(=O)oc1	1.1	-11	-0.22	-3	1
CC(C)OC(=O)c1nnn(-c2nonc2N)c1CN1CCc2ccccc2C1	0.9	13	-1.9	68*	0.3
CCc1nn(-c2ccccc2)c2c1-c1cc(OC)c(OC)cc1C1(N2)C(=O)Nc2ccccc21 (stereo unspecified)	0.8	19	/	82*	0.2
Cc1ccc(S(=O)(=O)c2cccc(S(=O)(=O)N3CCCC3)c2)cc1S(=O)(=O)N1CCCC1	0.5	52*	-0.3	-4	1
